From PubChem BioAssay
Sampled rows, rich in hits. Any-hit rate of the full collection: about 3.4%.
MEKK2 WT-MEK5 – raises or lowers MEK5 binding to wildtype human MEKK2 PB1 domain; Q9Y2U5; bead flow cytometry, Alexa488-MEK5 binding to MEKK2 WT; actives lie on both sides; binding response (% of control), % at 10 µM; 1.1% of 290,000 active; in the data active = binding response below about 67% or above about 130%
MEKK3 PB1 HTS – MEKK3-MEK5 PB1 interaction, increase or decrease | bead-based flow cytometry, Alexa488-MEK5 binding to MEKK3; actives lie on both sides; 0 = blocked by unlabeled MEK5, 100 = vehicle | binding response (% of control), % at 10 µM | 1.4% of 290,000 active;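 active = binding response more than 3 SD above or below the average of its plate-row segment, actives on both sides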;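 also: Alexa488 bead fluorescence after subtracting the streptavidin-only scavenger bead signal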
Target sequence (Q99759 whole entry, looked up): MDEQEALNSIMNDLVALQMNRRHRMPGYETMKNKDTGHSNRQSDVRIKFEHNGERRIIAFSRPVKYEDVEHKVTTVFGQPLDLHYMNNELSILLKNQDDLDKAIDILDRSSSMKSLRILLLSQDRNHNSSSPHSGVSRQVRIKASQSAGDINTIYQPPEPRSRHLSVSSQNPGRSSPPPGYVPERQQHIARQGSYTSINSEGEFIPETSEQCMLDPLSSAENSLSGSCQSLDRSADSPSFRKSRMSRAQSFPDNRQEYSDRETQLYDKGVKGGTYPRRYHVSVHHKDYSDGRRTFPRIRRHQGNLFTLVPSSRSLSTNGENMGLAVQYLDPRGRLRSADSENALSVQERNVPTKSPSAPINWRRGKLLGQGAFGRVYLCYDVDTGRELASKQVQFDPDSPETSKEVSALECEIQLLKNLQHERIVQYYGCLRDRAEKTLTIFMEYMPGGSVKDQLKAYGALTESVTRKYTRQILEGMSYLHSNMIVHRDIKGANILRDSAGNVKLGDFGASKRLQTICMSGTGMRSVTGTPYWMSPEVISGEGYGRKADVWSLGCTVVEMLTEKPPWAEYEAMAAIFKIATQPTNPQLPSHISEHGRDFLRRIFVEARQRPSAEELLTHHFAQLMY
NTR1 agonist – agonists of human neurotensin receptor NTR1 | activation, % at 20 µM | 0.17% of 330,000 active | NTR1-U2OS beta-arrestin-GFP spot imaging, agonist mode | P30989;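 active = activation at or above 40% of the spot to cytoplasm intensity ratio, with at least 20 cells analyzed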
MEKK2 mut-MEK5 – signal of MEK5 binding to mutant human MEKK2 PB1 domain | bead flow cytometry, Alexa488-MEK5 binding to MEKK2 mutant | percent response, % at 10 µM | 0.35% of 290,000 active | AID 1530; in the data active = percent response above about 24%, passing the limit was not always enough
ANO1 block – inhibitors of mouse TMEM16A calcium-activated chloride channel; normalized B-score (activity score, 25-100; higher = stronger inhibition) at 10 µM; HEK293 TMEM16A/YFP iodide influx fluorescence, ionomycin; 1.2% of 310,000 active;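 active = ratio plate-corrected score three or more library SD toward inhibition, starting fluorescence score within five deviations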;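 also: score derived from kinetic fluorescence span divided by baseline fluorescence per well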
TMEM16A act – activates or potentiates the mouse TMEM16A chloride channel | Q8BHY3 | HEK293 TMEM16A/YFP-H148Q/I152L, iodide quench fluorescence; active compounds read low | B-score at 10 µM | 0.3% of 340,000 active | AID 623877;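 active = fluorescence-ratio B-score plate-corrected deviation score at least 3 library SD below zero, with starting fluorescence score within 5 deviations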;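 also: channel opened by trigger with iodide after compound preincubation; score built on the fluorescence ratio of max minus min over baseline; more negative score means more quench and so TMEM16A activation or potentiation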
MEKK2wt confirm – raises or lowers MEK5 binding to wildtype human MEKK2, retest. shares compounds with MEKK3 PB1 HTS. bead flow cytometry, Alexa488-MEK5 binding to MEKK2 WT; actives lie on both sides. binding response (% of control), % at 10 µM. 2.4% of 5,900 active; in the data active = binding response below about 16% or above about 210%; inactive = in between
MEKK2mut confirm – signal of MEK5 binding to mutant human MEKK2, retest. shares compounds with MEKK3 PB1 HTS. bead flow cytometry, Alexa488-MEK5 binding to MEKK2 mutant. percent response, % at 10 µM. 2% of 5,900 active; in the data active = percent response mostly above about 71%, no sharp cut-off; inactive = mostly below about 38%;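 also: higher means compound restores mutant binding toward wildtype level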
MEKK3 confirm – confirmation of inhibitors of MEK5 binding to human MEKK3; shares compounds with MEKK3 PB1 HTS; bead flow cytometry, Alexa488-MEK5 binding to MEKK3; active compounds read low; binding response (% of control), % at 10 µM; 1.8% of 5,900 active; AID 1894;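 active = binding response below 72% of control, or above a set upper limit, though filed actives all read lower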;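 also: lower values mean stronger disruption of MEK5 binding to MEKK3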
A number is an active result; – = inactive; · = not tested or not shown; [ ] = another dose, or the depositor's remark.

SMILES	MEKK2 WT-MEK5	MEKK3 PB1 HTS	NTR1 agonist	MEKK2 mut-MEK5	ANO1 block	TMEM16A act	MEKK2wt confirm	MEKK2mut confirm	MEKK3 confirm
CCC(=O)c1cn(CC(=O)Nc2ccc(C)cc2)c2ccccc12	–	–	–	–	–	–	·	·	·
CCOc1ccc(NC(=O)c2ccc(NC(=O)c3cn4c5c(c(N6CCN(C)CC6)c(F)cc5c3=O)OCC4C)cc2)cc1 (centres undefined)	–	45[inhibitor]	–	–	–	–	–	–	–
CC1(C)CC(NC(=O)c2ccccc2F)CC(C)(C)N1	–	–	–	–	–	–	·	·	·
O=C(OCc1nc2ccccc2s1)c1ccc(Br)o1	–	144	–	–	–	–	–	–	–
O=C(NNC(=O)c1ccc(Cl)nc1)c1ccncc1	·	·	–	·	·	–	·	·	·
Cc1cc(C)c(C#N)c(N2CCN(c3ccccc3)CC2)n1	–	–	–	–	–	–	·	·	·
N#C/C(=C/c1ccc(N2CCCCCC2)o1)c1ccc(Cl)cc1	–	–	–	98	–	–	–	–	–
Cc1cc(-c2n[nH]c(=S)n2/N=C/C=C/c2ccccc2)n[nH]1	–	153	–	–	–	–	–	–	–
C#CCOCCOCCOCCNc1nc(N2CCN(C(=O)[C@H]([C@@H](C)CC)n3cc([C@@H](N)CC(C)C)nn3)CC2)nc(N2CCN(C(=O)[C@H](CCCCN)n3cc([C@@H](N)CC(C)C)nn3)CC2)n1	151.0	–	–	–	–	–	–	–	–
CCN1CCN(S(=O)(=O)c2ccc(Cl)c(C(=O)N(C)Cc3cccc(OC)c3)c2)CC1	·	·	–	·	–	–	·	·	·
O=C(Nc1nccs1)c1ccc(-c2ccc(Cl)cc2)o1	3.0[inhibitor]	3.0[inhibitor]	–	–	–	–	–	–	–
COC(=O)C1=C(C(=O)OC)[C@@H]2N(Cc3ccccc3)c3ccccc3[C@@]23C[C@@H](C(=O)OC)N=C3N1	141	–	–	–	–	–	–	–	–
Cc1ccc(CN2CCSc3ccc(C(=O)NCc4ccco4)cc32)cc1	58.0[inhibitor]	56.0[inhibitor]	–	–	–	–	–	–	–
O=c1cc(-c2ccccc2)[nH]n2cnnc12	–	–	–	–	–	–	·	·	·
Cc1cc2c3c([nH]c2cc1S(=O)(=O)N1CCC2(CC1)OCCO2)CCCC3=O	–	–	–	–	–	–	·	·	·
COc1ccc(CCC(C)NCc2ccc(Cl)c(Cl)c2)cc1 (centres undefined)	–	–	–	–	–	–	·	·	·
Cc1ccc(NC(=O)COc2ccccc2C(=O)Nc2ccccc2)cc1Cl	146	–	–	68	–	–	–	–	–
Cc1ccc(-c2noc(CCC(=O)NC3CCN(Cc4ccccc4)CC3)n2)cc1	–	–	·	–	·	–	·	·	·
O=C1ON=C(c2cccc([N+](=O)[O-])c2)/C1=C/c1ccc(O)cc1	–	–	–	–	–	–	·	·	·
O=C(Nc1ccc(O)cc1)/C(=C\c1ccncc1)NC(=O)c1ccccc1	–	–	–	–	–	–	·	·	·
Cc1cccc(C)c1Nc1ncnc(N)c1[N+](=O)[O-]	–	–	–	51.0	–	–	–	–	–
O=C(c1c[nH]c(C(=O)C(Cl)(Cl)Cl)c1)c1ccc(F)cc1Cl	-2.0[inhibitor]	1.0[inhibitor]	–	–	–	–	–	–	–
CSc1cccc(N2CC(C(=O)Nc3ccccc3N3CCCC3)CC2=O)c1 (centres undefined)	·	·	–	·	–	–	·	·	·
Cc1noc(C)c1NC(=O)N(C)C[C@@H]1Oc2ccc(NC(=O)Cc3cn(C)c4ccccc34)cc2CC(=O)N([C@H](C)CO)C[C@@H]1C	·	·	–	·	·	–	·	·	·
CC1(C)CC(=O)/C(=C(/O)Cc2ccccc2)C(=NCCc2ccccc2)C1	–	128	–	–	–	–	–	–	–
SMILES	MEKK2 WT-MEK5	MEKK3 PB1 HTS	NTR1 agonist	MEKK2 mut-MEK5	ANO1 block	TMEM16A act	MEKK2wt confirm	MEKK2mut confirm	MEKK3 confirm
COC(=O)c1c(NC(=O)COc2ccc(Cl)cc2)sc2c1CC(C)(C)NC2(C)C	186.0	–	–	49.0	–	–	–	–	–
Cn1c(CN2CCOCC2)nnc1SCC(=O)Nc1cc(Cl)ccc1Cl	–	–	–	–	–	–	·	·	·
CCOC(=O)C1CCN(CC(O)COc2ccc(C(C)(C)CC)cc2)CC1 (centres undefined)	0.0[inhibitor]	2.0[inhibitor]	–	–	–	–	–	–	–
CCCc1cc2c(=O)c(-c3ccccn3)c(C)oc2cc1O	–	75[inhibitor]	–	–	–	–	–	–	–
Cc1cc(NC(=O)CN2C(=O)NC3(CCCCC3)C2=O)no1	–	135	–	–	–	–	–	–	–
CCc1ccc(-c2nc(CN3CCC(C(=O)NCCN(CC)c4ccccc4)CC3)c(C)o2)cc1	184	–	–	–	–	–	–	–	–
Cc1cc(C(F)(F)F)nc(CCNC(=O)C2CCC(=O)N(Cc3cccc(F)c3)C2)n1 (centres undefined)	–	–	–	–	–	–	·	·	·
CC1CCCCN1C(=O)C(=O)c1cn(CC(=O)N2CCCC2)c2ccccc12 (centres undefined)	-3.0[inhibitor]	1.0[inhibitor]	–	–	–	–	–	–	–
COc1ccccc1/C=C/C=N/n1c(-c2cc(C)[nH]n2)n[nH]c1=S	–	–	–	–	–	–	·	·	·
CC(C)(C)CC(=O)Nc1ccc(-c2nnc3n2CCCCC3)cc1	–	–	–	–	–	–	·	·	·
CCCCCCCSc1nnc(-c2ccccc2N)c(=O)[nH]1	–	–	–	–	–	–	·	·	·
O=C(O)c1ccccc1C(=O)N1CCN(Cc2ccc3c(c2)OCO3)CC1	–	–	–	–	·	·	·	·	·
O=C(O)CCC(=O)c1ccc(-c2ccccc2)cc1	32[inhibitor]	67[inhibitor]	–	–	–	–	–	–	–
CN(C)CCCN(C(=O)c1ccc(N2C(=O)CCC2=O)cc1)c1nc2c(F)cccc2s1	–	–	–	–	–	–	·	·	·
COC(=O)c1ccc2nc(Nc3nc4ccc(F)cc4s3)sc2c1	–	–	·	–	–	–	·	·	·
Nc1nc2ccc(Cl)cc2o1	·	·	·	·	·	–	·	·	·
CC(C)COC(=O)c1ccc(N2C(=O)c3ccccc3C2=O)cc1	7.0[inhibitor]	5.0[inhibitor]	–	–	–	–	–	–	–
CCCc1ccc(Oc2cn[nH]c2-c2ccc(O)c(C)c2O)cc1	–	123.0	–	–	100	–	–	–	–
